# The list is not random: actives were taken first. Their share in the collection is about 5.3%.
# ALR H2O2 inh = blocks human ALR sulfhydryl oxidase activity | P55789 | purified ALR, DTT oxidation, H2O2 HRP-luminol luminescence | inhibition, % (test concentration not listed) | 290,000 compounds, 3.8% hits | AID 485317;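 active = mean replicate inhibition above about 79%, with every replicate also reaching it, limit read from the data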
# Target sequence (P55789 whole entry, looked up): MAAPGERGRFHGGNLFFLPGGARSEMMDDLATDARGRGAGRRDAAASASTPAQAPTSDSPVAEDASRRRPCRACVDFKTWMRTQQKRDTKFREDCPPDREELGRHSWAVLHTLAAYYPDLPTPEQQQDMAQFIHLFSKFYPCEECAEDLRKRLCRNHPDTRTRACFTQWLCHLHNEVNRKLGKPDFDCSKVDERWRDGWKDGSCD
# HIF act = HIF pathway transcriptional activation; AID 1910; U2OS HRE-luciferase reporter, luminescence; normalized: DMSO 0%, desferrioxamine 100%; activation, % at 7.5 µM (by protocol); 300,000 compounds, 0.32% hits;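 active = mean activation of at least 10% of the iron chelator positive control signal, with at least half of replicates also reaching 10%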
# SUMO Mot1 rescue = SUMOylation pathway inhibition by Mot1-301 growth rescue; S. cerevisiae Mot1-301 growth rescue, ATP luminescence, 38.5C; percent above DMSO median, 100 means doubled; growth rescue, % at 18.8 µM; 320,000 compounds, 1% hits; AID 2716;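 active = every valid replicate shows activation above 250% relative to neutral control wells; inactive = the rest, any valid replicate at or below 250%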;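 also: OY570 slx delta 5 strain wells were the positive control but not used for scaling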
# PfM18AAP inh = blocks P. falciparum M18 aspartyl aminopeptidase; recombinant PfM18AAP, H-Glu-NHMec fluorogenic cleavage; inhibition, % at 7.35 µM; 290,000 compounds, 1.2% hits; AID 1822;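 active = inhibition above the campaign mean inhibition over all tested compounds plus 3 SD, cut at about 28% in these data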;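 also: 0% = plate median of test compound wells and 100% = 2 mM ZnCl2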
# The depositor's hits bear a star; / = no result shown; + = active, no number.
SMILES,ALR H2O2 inh,HIF act,SUMO Mot1 rescue,PfM18AAP inh
Cc1cc(O)ccc1Nc1nc(-c2cccs2)cs1,88*,0,92,11
O=C(CN1C(=O)/C(=C\c2ccco2)SC1=S)Nc1ccc(O)cc1C(=O)O,39,-1,11,39*
CC(=O)NCCN=C(C)c1sc2ccccc2c1O,11,2,-9,8
CC(C#N)Sc1nnc(-c2ccccc2F)n1C1CC1 (configuration not stated),-9,0,16,4
O=C(NNC(=S)NC(=O)c1ccc(F)cc1)c1cccnc1,98*,0,-28,14
O=C(O)c1ccc([N+](=O)[O-])c(CS(=O)(=O)c2ccccc2)c1,25,1,-4,-8
Cc1ccc(Cl)cc1NC(=O)CSC(N)=O,98*,0,38,-1
O=C(NC1CCCCC1)N(C1=NCCCCC1)c1ccc(Br)cc1,/,1,-3,-7
Cc1ccc(-c2nc(CS(=O)CC(=O)NC3CCC(C)CC3)c(C)o2)cc1 (configuration not stated),99*,1,-5,-10
COc1ccc(NC(=O)C(Sc2ccccc2)c2ccccc2)c(OC)c1 (configuration not stated),-9,0,-14,2
Cc1cc(N2CCOCC2)ccc1/C=C\[N+](=O)[O-],28,2,-12,12
CC(C)[C@]1(c2ccccc2)ON(c2ccccc2C(F)(F)F)C1=O,3,/,3,/
Cc1cc(C)cc(NC(=O)c2ccc(CSc3nnnn3C)cc2)c1,32,0,/,1
CC(=O)Nc1ccc(NCc2ccc(C)s2)cc1,96*,1,9,0
O=C(NNC(=O)c1ccc(Cl)nc1)c1ccncc1,/,/,2,/
Cc1ccc(CN2CCSc3ccc(C(=O)NC4CCN(Cc5ccccc5)CC4)cc32)cc1,27,1,-4,-18
COc1ccc(C(=O)CSc2n[nH]c(C)n2)cc1[N+](=O)[O-],82*,0,10,12
O=c1c2c(C(F)(F)F)cc(C(F)(F)F)nc2[nH]n1-c1ccccc1,26,0,-4,14
O=C(Nc1ccccc1O)N1c2ccccc2Sc2ccccc21,84*,0,-19,2
O=C(Cn1c(SCC(=O)N2CCCc3ccccc32)nc2ccccc21)N1CCCC1,/,70*,7,-12
O=C(NCC1CCCO1)c1cccc(S(=O)(=O)Nc2ccc(SC(F)F)cc2)c1 (configuration not stated),98*,/,4,/
c1ccc(-c2nc(CSc3nnc(-c4cccs4)o3)cs2)cc1,98*,0,167,3
C=CCNC(=O)/C(C#N)=C\c1cc(Cl)c(O)c(OCC)c1,28,0,-23,24
O=[N+]([O-])c1cccc(/C=C/c2ccc3cccc(O)c3n2)c1,13,13*,5,1
COC(=O)c1sc(N2C(=O)C(=O)/C(=C(/O)c3ccccc3)C2c2ccco2)nc1C (configuration not stated),90*,0,-11,22
SMILES,ALR H2O2 inh,HIF act,SUMO Mot1 rescue,PfM18AAP inh
O=C(/C=C/c1ccc(Br)cc1)NC(=S)NNC(=O)c1ccco1,99*,1,-2,19
Cc1cc(=O)[nH]c(SCc2nc3ccc([N+](=O)[O-])cc3[nH]2)n1,-12,0,-4,4
O=P(COCCOCCOCCOCP(=O)(c1ccccc1)c1ccccc1)(c1ccccc1)c1ccccc1,-1,-1,-1,-10
O=C1CC2(CCN(C(=O)COc3ccccc3F)CC2)Oc2ccccc21,-5,0,602*,/
Cc1[nH]n(-c2ccccc2)c(=O)c1C(C[N+](=O)[O-])c1ccccc1Cl (configuration not stated),-20,0,225,17
COc1ccc(-c2cc(C(=O)NC3=NCCS3)c3ccccc3n2)cc1OC,98*,0,3,-1
c1cncc(Nc2nc(-c3cccs3)cs2)c1,96*,3,66,30*
O=[N+]([O-])c1cccc(C2CC(c3ccccc3)=NN2c2ccccc2)c1 (configuration not stated),-1,3,-8,10
CCc1cc(C(=O)N(CC(C)C)c2c(N)n(Cc3ccccc3)c(=O)[nH]c2=O)sc1C,0,0,-11,/
CCOC(=O)c1c(-c2ccc(OC)cc2)csc1/N=C/C1C(=O)CCCC1=O,48,0,-2,34*
CCC1C(=O)N=C(SCC(=O)Nc2cccc3ccccc23)NC1=O (configuration not stated),99*,0,0,-2
Cc1ccc(S(=O)(=O)Nc2ccc(S(=O)(=O)Nc3ncccn3)cc2)cc1,-13,0,-3,4
CNC(=O)N(O)C1N(C)C(=O)N(Cc2ccccc2)C1(C)C (configuration not stated),1,0,-6,7
NS(=O)(=O)c1ccc(NC(=O)NC2CCCCC2)cc1,0,1,5,-6
O=C(NCC(c1cccs1)N1CCOCC1)c1ccccc1NS(=O)(=O)c1ccc(Cl)c([N+](=O)[O-])c1 (configuration not stated),-17,0,-24,3
CCN(CC)c1ccc2cc(C#N)c(=O)oc2c1,-4,0,96,-3
CC1Sc2ccc(S(=O)(=O)CCC(=O)Nc3ccccn3)cc2NC1=O (configuration not stated),-1,0,311,29*
O=C(CSc1nc2ccccc2[nH]1)N1CCN(c2ccccc2)CC1,99*,1,-2,2
CCn1c(SCC(=O)Nc2ccc(C)cc2)nc(O)cc1=O,99*,0,-12,-2
COc1ccc(O)c(/C=N/NC(=O)c2ccc(OCc3cccc(Br)c3)cc2)c1,/,16*,7,-2
Cc1ccc(C(=O)c2c(NC(=O)c3cccnc3)sc3c2CCCC3)cc1,95*,0,31,1
CCn1c(CC(=O)Nc2ccc(C)cc2)nnc1SCC(=O)N1CCN(c2ccccc2)CC1,89*,0,8,-4
CN(C)S(=O)(=O)c1cccc(NC(=O)CSc2ncnc3ccccc23)c1,99*,1,-1,5
C=CCSC1=N/C(=C\C=C\c2ccco2)C(=O)S1,99*,0,27,11
CC1CN(c2ccc(NC(=S)Nc3ccc(N4CC(C)OC(C)C4)cc3)cc2)CC(C)O1 (configuration not stated),97*,-4,-17,29*
Cc1ccc(C(=O)Nc2ccccc2N2CCCC2)cc1S(=O)(=O)N1CCOCC1,98*,/,-1,/
CC1(C)C2CCC1(C)C(NC(=O)CCN1CCCCC1)C2 (configuration not stated),-5,0,-7,1
O=S(=O)(NC1C2CC3CC(C2)CC1C3)c1ccccc1 (configuration not stated),1,/,23,/
CC(C)(C)c1ccc(NC(=O)Cn2cnc3cc([N+](=O)[O-])ccc3c2=O)cc1,3,0,11,-1
Cc1cc(NCc2ccccn2)nc2ccccc12,84*,/,1,3

# Assay outcomes from PubChem.
